From PubChem BioAssay
FMDV antiviral: High Throughput Screening for Foot and Mouth Disease Virus Antivirals | FMDV antiviral cell-based qHTS | Potency, µM (top dose mostly 57.9 µM), most hits filed as inhibitors | 1.2% of 410,000 active; calls by dose curve; tested in HEK293T cells; note: read-out not given here; nearly all actives have a fitted effect of over 45% in size
MARV entry inh: qHTS for inhibitors of binding or entry into cells for Marburg Virus | Potency, µM (titrated, usually from 37.8 µM), hits mostly inhibitors | 1.8% of 300,000 active | Marburg virus pseudotyped entry inhibition, cell reporter; calls by dose curve; tested in HEK293 cells
HCMV antiviral: qHTS Assay for inhibitors of the human cytomegalovirus (HCMV); HFF cells, HCMV-luciferase reporter, 72 h; active compounds read low; activity change, negative = inhibition, % at 57.5 µM; 4.5% of 410,000 active; in the data active = activity change below about -60%; inconclusive = no clear call, values can overlap the other calls; inactive = above about -39%
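Cell-based, HFFs, 1000 cells/well, 16 h 37C; cpds in DMSO + HCMV-luc, MOI 1 PFU/cell; 72 h 37C; OneGlo luminescence after 5 min RT; norm. to buffer vs Salinomycin 10uM.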
Lassa entry inh: qHTS for Inhibitors of binding or entry into cells for Lassa Virus | Lassa virus pseudotype entry inhibition, cell reporter | 1.2% of 300,000 active | Potency, µM (top dose mostly 37.9 µM), hits mostly inhibitors | AID 540256, 2011; calls by dose curve; tested in HEK293 cells; note: nearly all actives have a fitted effect of over 50% in size
HCV inhibitor: qHTS Assay for Inhibitors of Hepatitis C Virus (HCV) | Huh7.5.1 HCVcc-Cre infection, luciferase reporter, 44 h | Potency, µM (titrated, usually from 41.8 µM), actives largely listed as inhibitors | 3.4% of 340,000 active | AID 651820, 2012; active = well fitted inhibition curve with a large enough effect; inconclusive = small, poorly fitted or top-dose-only effect, or another doubt; inactive = no such curve, though single readings can be large or run the other way
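Cells seeded at 1,000/well and cultured 4 h, then compounds added followed by HCVcc-Cre virus (~0.5 moi). After 44 h further culture, luciferase substrate was added, plates held 15 min at room temperature, and luminescence read for 15 sec.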
Large screens that a line does not name were inactive; ! = not active in a repeat. An excerpt weighted towards active compounds, which were near 7.9% of everything screened.

O=[N+]([O-])c1ccc(N2CCN(c3ccc([N+](=O)[O-])cc3CO)CC2)c(CO)c1	FMDV antiviral inconclusive, HCMV antiviral -66, HCV inhibitor 3.2µM
Cc1cc(C(=O)N/N=C/c2cc(Br)ccc2OC(=O)c2ccccc2Cl)n[nH]1	MARV entry inh 10µM, HCMV antiviral inconclusive, Lassa entry inh 10µM, HCV inhibitor inconclusive
Cc1ccc(C(=O)NCCN2CCCC2)cc1	none
COc1ccc2cc([C@H](C)C(=O)N(C)Cc3ccccc3N3CCCC3)ccc2c1	MARV entry inh inconclusive, Lassa entry inh inconclusive, HCV inhibitor 10µM
Brc1ccc(-c2c[n+]3c(n2-c2ccccc2)SCC3)cc1	FMDV antiviral inconclusive, HCMV antiviral -72.6, Lassa entry inh inconclusive
CCN(CC)c1ccc(/C=N/NC(=O)c2ccccn2)cc1	MARV entry inh inconclusive, Lassa entry inh 11µM, HCV inhibitor inconclusive
CC(=O)N1CCN(S(=O)(=O)c2cccc(C(=O)Nc3nc4c(s3)CCCC4)c2)CC1	MARV entry inh inconclusive, HCV inhibitor inconclusive
COC(=O)C1=C(COc2ccccc2)NC(=O)NC1c1ccc2ccccc2c1 (stereo unspecified)	none (no result: MARV entry inh, Lassa entry inh)
Cc1c(C(=O)Nc2ccc(S(=O)(=O)N(C)C3CCN(C)CC3)cc2)oc2c(Cl)cccc12	MARV entry inh inconclusive, Lassa entry inh inconclusive, HCV inhibitor 2µM
Cn1c(CN2CCN(S(C)(=O)=O)CC2)nc2cc([N+](=O)[O-])ccc21	MARV entry inh inconclusive, HCMV antiviral -101
Cc1ccc([C@H]2N[C@]3(CCCN(Cc4ccc(Cl)cc4)C3=O)[C@H]3C(=O)N(Cc4ccccc4)C(=O)[C@@H]23)cc1	none (no result: MARV entry inh, Lassa entry inh, HCV inhibitor)
COc1cc(Nc2c3c(nc4ccccc24)CCCC3)cc(OC)c1OC	MARV entry inh 4.47µM
CCN(CC)CCNC(=O)c1cc2c(-c3cccc(OC)c3)nn(C)c2s1	MARV entry inh inconclusive, HCMV antiviral -78!, HCV inhibitor 13µM
N#Cc1ccc(C(=O)Nc2cccc(NC(=O)c3ccco3)c2)c(F)c1	HCMV antiviral -74, HCV inhibitor inconclusive
NC1=NC(=O)C2N=CN(COCCO)C2=N1 (stereo unspecified)	none (no result: FMDV antiviral, HCMV antiviral, Lassa entry inh, HCV inhibitor)
CC(O)(COc1ccccc1)c1ccc2c(c1)CN(Cc1cccc3ncccc13)CCO2 (stereo unspecified)	none (no result: MARV entry inh, HCMV antiviral, Lassa entry inh, HCV inhibitor)
Cn1c(CNC(=O)CNS(=O)(=O)c2ccc(Cl)cc2)cc(=O)n(C)c1=O	none (no result: MARV entry inh, Lassa entry inh)
CC(=O)c1ccc(-c2cc(F)cc3c2OC(CNC(=O)c2ccc[n+]([O-])c2)C3)s1 (stereo unspecified)	none (no result: MARV entry inh, HCMV antiviral, Lassa entry inh, HCV inhibitor)
O=C(O)CSCC(=O)Nc1ccc(Cl)cc1C(F)(F)F	none
COc1ccc(CCn2c(C3CCCCC3)nc3c(c(=O)c4ccccc4n3C)c2=O)cc1OC	MARV entry inh inconclusive, HCMV antiviral inconclusive, HCV inhibitor inconclusive
Cc1cc(NC(=O)CN(c2cccc(C)c2C)S(=O)(=O)c2ccccc2)ccc1Br	FMDV antiviral inconclusive, MARV entry inh inconclusive, HCMV antiviral -68.3, Lassa entry inh inconclusive (no result: HCV inhibitor)
C=CCc1cccc(/C=N/NC(=O)C(C)Nc2ccc(C)cc2)c1O (stereo unspecified)	FMDV antiviral inconclusive, MARV entry inh inconclusive, HCMV antiviral -89.4, Lassa entry inh inconclusive, HCV inhibitor 10µM
CSc1cc(/C=N/O)c(SC)s1	MARV entry inh inconclusive, HCV inhibitor 10µM
CCOc1ccc(CCN2C(=S)N([C@@H](CC(C)C)CN3CCCC3CN3C(=S)NC[C@@H]3Cc3ccc(O)cc3)C[C@@H]2Cc2ccc(O)cc2)cc1 (stereo partly specified)	FMDV antiviral inconclusive, HCMV antiviral -83.9, HCV inhibitor 11.2µM (no result: MARV entry inh, Lassa entry inh)
COc1cc(/C=C/c2ccc3cccc(O)c3n2)cc(Cl)c1OC	MARV entry inh 4.47µM, Lassa entry inh inconclusive, HCV inhibitor inconclusive
O=C(/C=C/Nc1ccc(Br)cc1F)c1ccco1	FMDV antiviral 10µM, MARV entry inh 1.4µM, Lassa entry inh 2.2µM
Cc1ccc2cc3cc(C(=O)NCCCN4CCCC4)oc3nc2c1	HCMV antiviral inconclusive, HCV inhibitor 14.1µM (no result: MARV entry inh, Lassa entry inh)
O=C(c1cccc2ccccc12)N1CCN(c2ccc([N+](=O)[O-])c(NCc3ccco3)c2)CC1	MARV entry inh inconclusive, HCMV antiviral inconclusive, HCV inhibitor inconclusive
N#CC1=C(N)Oc2cc(N)ccc2C1c1cccc(F)c1 (stereo unspecified)	MARV entry inh inconclusive, HCV inhibitor inconclusive
Cc1cc2c(n1-c1ccc(C(=O)NCc3cccc(Br)c3)cc1)CCC(C)C2 (stereo unspecified)	HCMV antiviral inconclusive, Lassa entry inh inconclusive (no result: MARV entry inh, HCV inhibitor)
Cc1ccc(Cl)cc1N1CCN(C(=O)c2cccn2-c2nnc(N3CCCCC3)s2)CC1	Lassa entry inh inconclusive (no result: MARV entry inh, HCV inhibitor)
O=C(CCCC(=O)Nc1cccc(Br)c1)N/N=C/c1cc([N+](=O)[O-])ccc1O	MARV entry inh inconclusive
C=CCc1cccc(/C=N/NC(=O)c2ccccc2OC)c1O	MARV entry inh inconclusive, HCMV antiviral -97.4, HCV inhibitor inconclusive
COc1ccc2c(c1)C13CCCC[C@@H]1C(C2)N(C)CC3 (stereo partly specified)	HCV inhibitor inconclusive (no result: MARV entry inh, Lassa entry inh)
COc1ccc(N2C(=O)CC(NNc3nc4ccccc4s3)C2=O)cc1 (stereo unspecified)	none
CCc1cc(Cn2nc(-c3ccccc3)cc2C(=O)NCC2CC2)on1	none (no result: MARV entry inh, Lassa entry inh)
O=C(c1ccccc1)c1cc([N+](=O)[O-])ccc1N1CCCC1	FMDV antiviral inconclusive, HCMV antiviral -61, HCV inhibitor inconclusive
CC/C(=N\NC(=S)Nc1cc(C)ccc1C)c1ccc(OC(F)F)cc1	Lassa entry inh inconclusive, HCV inhibitor 13µM
O=C(Oc1ccc(Cl)c2cccnc12)N1CCCCCC1	HCMV antiviral -100.4
O=C(O)c1cccc2c1Cc1cc([N+](=O)[O-])ccc1-2	HCMV antiviral -97.1
Nc1nc(=S)c2ncn(C3OC(CO)C(O)C3O)c2[nH]1 (stereo unspecified)	MARV entry inh inconclusive
CCCCCCCCCCCCCCCC(=O)OCC1OC(n2ccc(N)nc2=O)C(O)C1O (stereo unspecified)	HCV inhibitor inconclusive
COc1ccc(N(C)C(=O)c2ccc3nc(-c4ccccc4)c(-c4ccccc4)nc3c2)cc1	FMDV antiviral inconclusive, MARV entry inh inconclusive, Lassa entry inh inconclusive, HCV inhibitor 11µM
O=C1CSC(=S)N1Cc1cccnc1	FMDV antiviral inconclusive, MARV entry inh inconclusive, HCMV antiviral -98.3, Lassa entry inh inconclusive, HCV inhibitor inconclusive
Cc1cc(C(F)(F)F)nc(-n2cc(-c3ccccc3)nn2)n1	Lassa entry inh inconclusive
CN(Cc1ccon1)C(=O)c1cnn(-c2nccc(-c3ccc4c(c3)OCO4)n2)c1C1CC1	none (no result: MARV entry inh, HCMV antiviral, Lassa entry inh, HCV inhibitor)
COc1ccc(/C=N/Nc2cc(N3CCCC3)nc(N3CCCC3)n2)cc1	FMDV antiviral inconclusive, MARV entry inh inconclusive, HCMV antiviral -76, Lassa entry inh 3.2µM, HCV inhibitor 7.1µM
O=C(CSc1nc2ccccc2c(=O)n1CCCN1CCOCC1)Nc1cccc(S(=O)(=O)N2CCCCCC2)c1	MARV entry inh inconclusive, HCMV antiviral inconclusive, Lassa entry inh inconclusive, HCV inhibitor 12.6µM
Cc1ccc(C)c(SCC(=O)Nc2ccc(C)c(S(=O)(=O)N3CCOCC3)c2)c1	FMDV antiviral inconclusive, HCV inhibitor inconclusive (no result: MARV entry inh, Lassa entry inh)
CC(C)N(C(=O)[C@H]1C[C@H](CC(=O)NCc2ccco2)C(=O)N2CCc3c([nH]c4ccc(Cl)cc34)[C@]12C)C(C)C	FMDV antiviral inconclusive, HCV inhibitor inconclusive (no result: MARV entry inh, Lassa entry inh)
Cc1cccc(NC(=O)c2oc3ccc(S(=O)(=O)N(C)C4CCCCC4)cc3c2C)c1C	HCMV antiviral -75 (no result: MARV entry inh, HCV inhibitor)
CC(=O)OCc1cnc(C)c2oc(=O)c(C(=O)Nc3cccc(F)c3)cc12	Lassa entry inh 0.79µM (no result: MARV entry inh, HCV inhibitor)
O=c1c2c3c(sc2n(CCN2CCOCC2)c(=O)n1Cc1ccco1)CCCCC3	MARV entry inh inconclusive, HCMV antiviral -96, Lassa entry inh inconclusive, HCV inhibitor 10µM
